Measurements as given in PubChem BioAssay (NCATS).
Records with an inconclusive call do not appear. Active and inactive are the calls of the source. Calls follow the shape of the dose curve; as a rule, active = well fitted cell-killing curve with a large enough effect; inconclusive = small, poorly fitted or top-dose-only effect, or effect the other way; inactive = no such curve, though single readings can be large or run the other way.

Test: Quantitative High-Throughput drug screen in 47 multiple myeloma cell lines against the NCATS MIPE library collection: KMS21BM_JCRB cell viability assay (AID 1918974)
Details: ATP luminescence, 48 h; viability: at 45.8 µM
Outline: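 Steps: seed 500 cells per well; pin-transfer MIPE 4.0 library; incubate 48 h at 37C, 5% CO2, humidified; add CellTiter-Glo, 5 min room temperature; read luminescence.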
Potency is read from the fitted curve at half-maximal effect.

SMILES | Potency | viability
C=C1C[C@H]2[C@H]3CCC(=O)[C@@]3(C)CC[C@@H]2[C@@]2(C)C=CC(=O)C=C12 | 14.8 µM (active) | 
CCNC(=O)CC1N=C(c2ccc(Cl)cc2)c2cc(OC)ccc2-n2c(C)nnc21 (stereo not drawn) | 5.9 µM (active) | 
CN1CCN(c2ccc([N+](=O)[O-])c3no[n+]([O-])c23)CC1 | 8.33 µM (active) | 
CC1=NN=C(c2ccc(N)cc2)c2cc3c(cc2C1)OCO3 | 14.8 µM (active) | 
O=[N+]([O-])c1ncc[nH]1 |  | 288% (inactive)
CC(C)[C@H]1C(=O)N[C@H](CO)Cc2c[nH]c3cccc(c23)N1C |  | 313% (inactive)
C[C@]12CC[C@H](O)CC1=CC[C@H]1[C@H]3CCC(=O)[C@@]3(C)CC[C@@H]12 | 11.8 µM (active) | 

Test: Quantitative High-Throughput drug screen in 47 multiple myeloma cell lines against the NCATS MIPE library collection: KMS26_JCRB cell viability assay (AID 1918975); also: nearly all actives have a fitted effect of over 45% in size
Details: KMS26 myeloma cells viability, CellTiter-Glo ATP, 48 h; series mostly up to 45.8 µM; viability (% of DMSO): at the top concentration
Outline: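 Luminescent ATP measurement with CellTiter-Glo gives viability, scaled between DMSO-only wells (100%) and media-only wells (0%). Cells, 500 per well, faced library compounds for 48 hours at 37C.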

SMILES | Potency | viability (% of DMSO)
c1ccc(CCCN2CCN(CCOC(c3ccccc3)c3ccccc3)CC2)cc1 | 26.4 µM (active) | 
N=c1c2c(-c3ccccc3)c(-c3ccccc3)n(Cc3ccccc3)c2ncn1C1CCC(O)CC1 (stereo not drawn) | 26.4 µM (active) | 
O=C1CCC[C@@H]2[C@H]3CCCN4CCC[C@@H](CN12)[C@@H]34 |  | 134% (inactive)
CC(=O)Nc1ccc(OC[C@](C)(O)C(=O)Nc2ccc([N+](=O)[O-])c(C(F)(F)F)c2)cc1 |  | 161% (inactive)
CCCC[N+]1(C)[C@H]2CC(OC(=O)[C@H](CO)c3ccccc3)C[C@H]1[C@H]1O[C@H]12 (stereo partly drawn) |  | 134% (inactive)
CN[C@@H]1Cc2cccc3[nH]c(=O)n(c23)C1 |  | 128% (inactive)
CCNC(=O)CC1N=C(c2ccc(Cl)cc2)c2cc(OC)ccc2-n2c(C)nnc21 (stereo not drawn) | 5.9 µM (active) | 
CCCCCC[C@H]1C(=O)O[C@H](C)[C@H](NC(=O)c2cccc(NC=O)c2O)C(=O)O[C@@H](C)[C@@H]1OC(=O)CC(C)C | 0.132 µM (active) | 
CC=C(C)C(=O)O[C@H]1C(C)=C2[C@@H]3OC(=O)[C@@](C)(O)[C@@]3(O)[C@@H](OC(=O)CCC)C[C@](C)(OC(C)=O)[C@@H]2[C@@H]1OC(=O)CCCCCCC | 0.0296 µM (active) | 
N#C[C@H](O[C@@H]1O[C@H](CO[C@@H]2O[C@H](CO)[C@H](O)[C@H](O)[C@H]2O)[C@H](O)[C@H](O)[C@H]1O)c1ccccc1 | 20.9 µM (active) | 
CC1=NN=C(c2ccc(N)cc2)c2cc3c(cc2C1)OCO3 |  | 148% (inactive)
O=[N+]([O-])c1ncc[nH]1 |  | 128% (inactive)
COC[C@H]1OC(=O)c2coc3c2[C@@]1(C)C1=C(C3=O)[C@@H]2CC[C@H](O)[C@@]2(C)C[C@@H]1OC(C)=O | 3.32 µM (active) | 
O=C(NCC1CCOCC1)c1cnc(Nc2ccc(Cl)cc2Cl)nc1C(F)(F)F |  | 99.8% (inactive)
CC(O)=C(C#N)C(=O)Nc1cc(Br)ccc1Br | 18.7 µM (active) | 
C=C[C@@H]1CN2CCC1C[C@H]2[C@H](O)c1ccnc2ccccc12 (stereo partly drawn) |  | 115% (inactive)
CC(C)[C@H]1C(=O)N[C@H](CO)Cc2c[nH]c3cccc(c23)N1C |  | 98.8% (inactive)
C[C@H]1CCCC=CC2C[C@H](O)C[C@@H]2[C@H](O)C=CC(=O)O1 (stereo partly drawn) |  | 5.58% (inactive)
CC[C@H]1C=CC=CC[C@@H](C)[C@H](O)[C@@](C)(O)C(=O)[C@@H](C)[C@H](O)[C@@H](C)C(=O)[C@@H](C)[C@H](O)[C@@H](C)C=CC(=O)O[C@@H]2[C@@H](C)[C@H](CC1)O[C@]1(CC[C@H](C)[C@H](C[C@@H](C)O)O1)[C@H]2C | 10.5 µM (active) | 
Cc1c(C(=O)c2cccc3ccccc23)c2cccc3c2n1[C@H](CN1CCOCC1)CO3 | 23.5 µM (active) | 
O=C(Oc1ccc([N+](=O)[O-])cc1)N1CCC(C(O)(c2ccc3c(c2)OCO3)c2ccc3c(c2)OCO3)CC1 |  | 101% (inactive)
